{"source": "ChEMBL document CHEMBL1201862", "about": "“PubChem BioAssay data set” (2004)", "note": "Hit rate of the full screen: of about 400,000 compounds, about 2,100 (0.53%) were called active. About 14% were inconclusive and are not listed. No rule for the calls is given here. The full list was thinned out, with actives kept by preference.", "data": [{"biological_target": "Ataxin-2 (Homo sapiens) (UniProt Q99700)", "sequence (Q99700 whole entry)": "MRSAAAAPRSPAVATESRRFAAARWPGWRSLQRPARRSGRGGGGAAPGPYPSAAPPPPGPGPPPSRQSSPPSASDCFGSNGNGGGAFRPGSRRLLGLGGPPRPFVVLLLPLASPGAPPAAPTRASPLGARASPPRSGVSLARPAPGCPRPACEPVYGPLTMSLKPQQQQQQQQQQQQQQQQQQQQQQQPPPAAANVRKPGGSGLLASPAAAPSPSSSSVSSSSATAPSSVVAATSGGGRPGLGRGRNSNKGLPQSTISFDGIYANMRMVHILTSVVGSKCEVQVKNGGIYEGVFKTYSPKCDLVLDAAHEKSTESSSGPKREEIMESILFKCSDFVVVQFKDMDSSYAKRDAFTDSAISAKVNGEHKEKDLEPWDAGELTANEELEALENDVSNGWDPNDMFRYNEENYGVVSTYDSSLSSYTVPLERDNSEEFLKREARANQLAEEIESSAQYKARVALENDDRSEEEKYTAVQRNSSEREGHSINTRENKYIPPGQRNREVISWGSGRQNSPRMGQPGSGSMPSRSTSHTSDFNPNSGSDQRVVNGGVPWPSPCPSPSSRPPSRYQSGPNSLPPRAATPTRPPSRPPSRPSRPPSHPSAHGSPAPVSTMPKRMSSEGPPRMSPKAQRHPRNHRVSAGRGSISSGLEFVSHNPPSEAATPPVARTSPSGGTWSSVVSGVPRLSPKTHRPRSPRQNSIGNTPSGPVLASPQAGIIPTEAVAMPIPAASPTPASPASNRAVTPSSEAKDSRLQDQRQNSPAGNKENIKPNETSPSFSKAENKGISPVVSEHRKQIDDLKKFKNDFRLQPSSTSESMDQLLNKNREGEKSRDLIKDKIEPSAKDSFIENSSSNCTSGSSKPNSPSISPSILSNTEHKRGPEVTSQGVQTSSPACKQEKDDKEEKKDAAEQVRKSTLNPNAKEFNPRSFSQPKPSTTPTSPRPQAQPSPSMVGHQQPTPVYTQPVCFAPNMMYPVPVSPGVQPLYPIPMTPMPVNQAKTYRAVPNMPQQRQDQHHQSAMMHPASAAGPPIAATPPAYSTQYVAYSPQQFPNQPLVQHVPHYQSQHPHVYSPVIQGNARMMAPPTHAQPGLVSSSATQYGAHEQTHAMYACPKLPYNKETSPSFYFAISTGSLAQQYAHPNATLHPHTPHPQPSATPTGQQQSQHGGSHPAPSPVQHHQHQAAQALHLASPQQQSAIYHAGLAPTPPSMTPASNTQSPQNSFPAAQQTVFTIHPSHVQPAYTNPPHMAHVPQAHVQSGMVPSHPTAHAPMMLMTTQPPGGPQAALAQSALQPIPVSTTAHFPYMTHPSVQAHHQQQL", "assay": "qHTS for Inhibitors of ATXN expression.", "type": "functional", "values": [{"smiles": "Cc1ccc(C)c(OCC(O)CN2CCC(CN3C(=O)c4cccc5cccc(c45)C3=O)CC2)c1", "note": "(centres undefined)", "Potency": "39.8 µM (active)"}, {"smiles": "O=C(Oc1cccc(C(=S)N2CCCCC2)c1)c1ccccc1", "Potency": "inactive"}, {"smiles": "N#CC1=CN(Cc2ccccc2)C=C(/C=N/Nc2ccccc2)C1", "Potency": "inactive"}, {"smiles": "O=C1C(=C(I)I)c2ccccc2-c2ccccc21", "Potency": "26.7 µM (active)"}, {"smiles": "Nc1c(C(=O)NCc2ccccc2)c2nc3ccccc3nc2n1CCCN1CCOCC1", "Potency": "inactive"}, {"smiles": "Cc1ccc(C(=O)N/C(=C\\c2ccc(Br)cc2)c2n[nH]c(S)n2)cc1", "Potency": "25.1 µM (active)"}, {"smiles": "COc1ccccc1OCCCCN1CCCCC1", "Potency": "inactive"}, {"smiles": "CCOC(=O)C1=NOC2(C1)C(=O)Nc1ccc(OC(F)(F)F)cc12", "note": "(centres undefined)", "Potency": "39.8 µM (active)"}, {"smiles": "CN(C)c1nc(-c2cccs2)cc(C(F)(F)F)c1C#N", "Potency": "inactive"}, {"smiles": "COc1ccc(NC(=O)CSCC(=O)NCCc2ccccn2)cc1", "Potency": "inactive"}, {"smiles": "Cc1ccn2cc(-c3cc4ccccc4oc3=O)nc2c1", "Potency": "inactive"}, {"smiles": "Cc1ccc(S(=O)(=O)N(C)C)cc1-n1c(SCC(=O)N(C)C)nc2ccccc2c1=O", "Potency": "inactive"}, {"smiles": "Cn1c(O)nnc1-c1cccc(Br)c1", "Potency": "inactive"}, {"smiles": "CCN(CC)CC(C)CNC(=O)c1cc(-c2ccc(Br)s2)nc2ccccc12", "note": "(centres undefined)", "Potency": "14.1 µM (active)"}, {"smiles": "CCCN(CCC)c1ccc(/C=C/c2ccc3cc(OCC)ccc3n2)cc1", "Potency": "inactive"}, {"smiles": "Nc1nnnn1/N=C/c1cc(Cl)cc(Cl)c1O", "Potency": "inactive"}, {"smiles": "CCCNS(=O)(=O)c1ccc2nc(NC(=O)c3ccc(F)cc3)sc2c1", "Potency": "39.8 µM (active)"}, {"smiles": "Cc1ccc(-c2nc3cnccn3c2Nc2c(C)cccc2C)o1", "Potency": "inactive"}, {"smiles": "C1=C(c2ccc(-c3ccccc3)cc2)Nc2ncnn2C1c1ccco1", "note": "(centres undefined)", "Potency": "inactive"}, {"smiles": "COc1ccc(Cl)cc1NC(=O)CN(c1cc(C)cc(C)c1)S(=O)(=O)c1c(C)n[nH]c1C", "Potency": "35.5 µM (active)"}, {"smiles": "CCn1cc(C(=O)N(C)Cc2ccc(OC(F)F)cc2)c(=O)c2ccc(C)nc21", "Potency": "inactive"}, {"smiles": "CC1CCN(S(=O)(=O)c2ccc(NC(=O)CN3CCCC3)cc2)CC1", "Potency": "inactive"}, {"smiles": "CC(C)(C)C1CCC(CN2C(Nc3ccccc3)=NC[C@@H]2Cc2ccccc2)CC1", "note": "(some centres undefined)", "Potency": "25.1 µM (active)"}, {"smiles": "COc1ccc(CCn2c(C)cc(C(=O)CCl)c2C)cc1OC", "Potency": "39.8 µM (active)"}, {"smiles": "Cc1cccc(CNC(=O)CCCn2nc(C)c3c(C)n(-c4ccccc4)nc3c2=O)c1", "Potency": "inactive"}, {"smiles": "CCOc1nc2cnccc2n(CC(=O)Nc2ccc(C)c(C)c2)c1=O", "Potency": "inactive"}, {"smiles": "O=C1[C@H](Cc2ccccc2)NCC=CC[C@@H](c2ccc(Cl)cc2)N1Cc1ccc(Cl)cc1", "Potency": "28.2 µM (active)"}, {"smiles": "CCOc1ccc(C2c3c(-c4ccc(C)cc4)n[nH]c3C(=O)N2c2ccc(Cl)cc2)cc1", "note": "(centres undefined)", "Potency": "39.8 µM (active)"}, {"smiles": "Nc1cccc(N2C(=O)c3cccc4c(N)ccc(c34)C2=O)c1", "Potency": "inactive"}, {"smiles": "Cc1oc(-c2ccccc2F)nc1C[S+]([O-])CC(=O)NCc1ccc(F)cc1", "note": "(centres undefined)", "Potency": "inactive"}, {"smiles": "CCC(NC(C)C)C(O)c1ccc(O)c2[nH]c(=O)ccc12", "note": "(centres undefined)", "Potency": "inactive"}, {"smiles": "CSCCC(NC(=O)COc1ccccc1)C(=O)N(C)Cc1c(F)cccc1Cl", "note": "(centres undefined)", "Potency": "inactive"}, {"smiles": "NS(=O)(=O)c1ccc(CNC(=O)/C=C/c2ccco2)cc1", "Potency": "inactive"}, {"smiles": "Cc1ccc2nc(N3CCN(CCO)CC3)nc(-c3ccccc3)c2c1", "Potency": "inactive"}, {"smiles": "O=[N+]([O-])c1ccc(-c2nc(NCC3CCCO3)c3ccccc3n2)cc1", "note": "(centres undefined)", "Potency": "inactive"}, {"smiles": "NC(c1ccccc1)c1csc(NC(=O)Nc2ccc(OC(F)(F)F)cc2)n1", "note": "(centres undefined)", "Potency": "39.8 µM (active)"}, {"smiles": "CCn1c(=N)c(C(=O)NC2CCCCC2)cc2c(=O)n3cccc(C)c3nc21", "Potency": "inactive"}, {"smiles": "CC(C)C[C@@H](CN1CCC[C@H]1CN1C(=O)C(=O)NC[C@@H]1Cc1ccccc1)N1C[C@H](Cc2ccccc2)N(CC2CCCCCC2)C(=O)C1=O", "Potency": "20 µM (active)"}, {"smiles": "CCCCn1nc(NC(=O)CC)c2cc3cc(OC)ccc3nc21", "Potency": "inactive"}, {"smiles": "COc1ccc(C(=O)CC2(O)C(=O)N(Cc3cccc(C(F)(F)F)c3)c3ccccc32)cc1", "note": "(centres undefined)", "Potency": "39.8 µM (active)"}, {"smiles": "CC(C)C(C)NC(=O)CSc1nnc(-c2c[nH]c3ccccc23)o1", "note": "(centres undefined)", "Potency": "inactive"}, {"smiles": "CC1CCCCC1NC(=O)COC(=O)c1c2c(nc3ccccc13)/C(=C\\c1ccco1)CC2", "note": "(centres undefined)", "Potency": "inactive"}, {"smiles": "Cc1ccc(S(=O)(=O)NCCNc2ccc(Br)c(C)c2)cc1", "Potency": "inactive"}, {"smiles": "CCCc1cc(=O)oc2c(C)c(O)c(CN3CCCCC3)cc12", "Potency": "inactive"}, {"smiles": "COc1cccc(-c2nc(SCC(=O)Nc3nc(-c4ccccc4)c(C)s3)nc(O)c2C#N)c1", "Potency": "inactive"}, {"smiles": "O=C(Nc1ccc(F)cc1F)c1cc(Cl)sc1Cl", "Potency": "inactive"}, {"smiles": "COc1ccc(N2C(=O)/C(=C\\NNS(=O)(=O)c3ccc(C)cc3)c3ccccc3C2=O)cc1OC", "Potency": "inactive"}, {"smiles": "C=CC[C@H](CC(=O)N[C@H](CO)Cc1ccccc1)C(=O)N[C@@H](COC(=O)[C@@H](CC=C)CC(=O)OC(C)(C)C)Cc1c[nH]c2ccccc12", "Potency": "25.1 µM (active)"}, {"smiles": "O=[N+]([O-])c1ccc(S(=O)(=O)c2ccccc2)nc1", "Potency": "5.62 µM (active)"}, {"smiles": "Cc1cc(N2CCN(C)CC2)nc2ccc(NC(S)=NCCN3CCc4ccccc4C3)cc12", "Potency": "28.2 µM (active)"}, {"smiles": "CCN(CC)CC(=O)Nc1sc(C)c(C)c1C(=O)c1ccc(C)cc1", "Potency": "inactive"}, {"smiles": "NC(=O)c1nc(-c2ccccc2)c(-c2ccccc2)nc1O", "Potency": "inactive"}, {"smiles": "COC(=O)c1ccc(C(=O)N(CCN(C)C)c2nc3c(Cl)cccc3s2)cc1", "Potency": "inactive"}, {"smiles": "COc1cc(OC)cc(C(=O)NC(C(=O)NCCc2ccccn2)C(C)C)c1", "note": "(centres undefined)", "Potency": "inactive"}, {"smiles": "Cc1c2c(n3c(nc4ccccc43)c1C#N)N(CCN(C)C)CC2", "Potency": "inactive"}, {"smiles": "CC1CCN(CCCNC(=O)c2cc3c(Cl)nc4ccccc4c3s2)CC1", "Potency": "39.8 µM (active)"}, {"smiles": "CC1=CC2=NC(=O)/C(=C\\c3cc(C)n(-c4ccccc4)c3C)C(=N)N2O1", "Potency": "inactive"}, {"smiles": "CC1(C)CC(=O)C2=C(C1)c1c(ccc3ccccc13)NC2c1ccc(OCC(=O)O)cc1", "note": "(centres undefined)", "Potency": "inactive"}, {"smiles": "OC(c1cc(C(F)(F)F)nc2c(C(F)(F)F)cccc12)C1CCCCN1", "note": "(centres undefined)", "Potency": "20 µM (active)"}, {"smiles": "COc1cc(CNC2CCCC2)cc(Cl)c1OCc1ccccc1F", "Potency": "28.2 µM (active)"}, {"smiles": "COc1ccc2c(-c3ccc(OCCN4CCCCC4)cc3)c(-c3ccccc3OC)sc2c1", "Potency": "39.8 µM (active)"}, {"smiles": "C=CCNCCCCOc1cccc(Br)c1", "Potency": "inactive"}, {"smiles": "CCCn1c(=N)c(C(=O)NCC2CCCO2)cc2c(=O)n3cc(C)ccc3nc21", "note": "(centres undefined)", "Potency": "inactive"}, {"smiles": "COc1ccc(NC(=O)c2cc(S(=O)(=O)N3CCCC3)ccc2C)cn1", "Potency": "inactive"}]}]}
